In PubChem BioAssay (NCI) one finds growth inhibition data, which are given here for 40 compounds.

Compounds without any hit were thinned out: in the full panel of roughly 79,000, 15% have a hit. Active and inactive are the calls of the source. No stated cut-off is given here; in the data, active means growth inhibition above about 70%; inactive means the rest. Where a SMILES comes first, the peptide text is derived from it. [ ]: non-standard residue; d: D form. The star is where a group is joined. mTyr = N[CH](Cc1cccc(O)c1)C(=O)O; Cbz = O=C(OCc1ccccc1)*; OBn = c1ccc(CO*)cc1

This experiment can be described thus: NCI Yeast Anticancer Drug Screen. Data for the bub3 strain (AID 167). The settings on record: S. cerevisiae bub3 mutant strain, at 50.0 µM, stronger effect = higher value. In outline: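 In this screen, a yeast mutant lacking normal mitotic checkpoint function is challenged with compound. Relative growth versus vehicle gives the inhibition value.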
Take `CC12CCC(c3sc(N)c(C#N)c31)C2(C)C` (stereo not given): the growth inhibition is 31.7% (inactive).
For `O=C1/C(=C/c2cccc(F)c2)CCCc2ccccc21`, the growth inhibition is 75.5% (active).
Take `CC(=O)N[C@H]1CC[C@H]2[C@@H]3CCC4=CC(=O)CC[C@]4(C)[C@H]3CC[C@]12C`: the growth inhibition is 98% (active).
As for `C/C(=N/O)c1ccc2c(c1)C(=NO)c1cc(/C(C)=N/O)ccc1-2`, the figure is 93.5% (active); as for `Cc1cccc(N2C(c3ccccc3)c3ccc(C)cc3NS2=O)c1` (stereo not given), 99.2% (active); as for `[Pt].c1ccc(P(CCP(CCP(c2ccccc2)c2ccccc2)CCP(c2ccccc2)c2ccccc2)c2ccccc2)cc1`, 80.2% (active).
As for `Cc1cc(I)ccc1NC(=S)Nc1ccccc1F`, the figure is 95.1% (active).
The value for `FC(F)(F)c1ccccc1NC(=S)SCc1ccc(Cl)cc1` was 97.4% (active); that for `COC(=O)C1(C)CC2C(C)(CCC3(C)C4=CC=C5C(=CC(=O)C(O)=C5C)C4(C)CCC23C)CC1O` (stereo not given) was 87.3% (active); that for `CC1CCC(=NNC(N)=O)CC1` (stereo not given) was 9.5% (inactive).
With `CCOC(=O)C(NS(=O)(=O)c1ccccc1)(C(F)(F)F)P(=O)(OCC(C)C)OCC(C)C` (stereo not given), the growth inhibition is 96.2% (active).
The value for `O=[N+]([O-])c1ccc(/C=N/NC2=CS(=O)(=O)C=C2)cc1` was 16.7% (inactive).
Regarding `CC(C)c1ccc2c(c1)CCC1C(C)(CNC(=O)S)CCCC21C.[Zn+2]` (stereo not given), the growth inhibition was 2% (inactive).
The value for `Cc1ccc(N=Nc2sc(N)nc2C)cc1C` was 87.9% (active); that for `CC(C)(C)C1CCC2c3c([nH]c4ccccc34)C3C(=O)N(c4ccc(C(=O)O)cc4)C(=O)C3C2C1` (stereo not given) was 99.3% (active); that for `O=C(CBr)Nc1ccc(Cc2ccc(NC(=O)CBr)cc2)cc1` was 98.1% (active).
The value for `O=c1[nH]c2c([N+](=O)[O-])cc(Cl)cc2nc1/C=C(\O)c1ccc(Cl)cc1` was 89.8% (active); that for `CCOC(=O)C1=C(N)N(S(=O)(=O)c2ccc(C)cc2)CCC(C(=O)OC)=C1` was 26.2% (inactive); that for `CC(C)=CC(=O)OC(CCCc1ccccc1)c1ccc2c(c1)OCO2` (stereo not given) was 50% (inactive).
As for `OCCN(CCO)c1cc(/C=C/c2ccnc3ccccc23)nc2ccccc12`, the figure is -12.6% (inactive); as for `CCCCCCCCCCCC(=O)OCC1CO1` (stereo not given), -6.5% (inactive).
Turning to `CCCCCCCCCCCCCCCCCC1=NCCN1`, the growth inhibition was 99.3% (active).
The value for `CC(=O)OCC1OC(OC2C=C(O[Si](C)(C)C)C[C@H]3C(=O)C=CC(=O)[C@@H]23)C(OC(C)=O)C(OC(C)=O)C1OC(C)=O` (stereo not given in full) was 15.1% (inactive); that for `C[C@]12CC[C@H]3[C@@H](CCC4=CC(=O)CC[C@@]43C)[C@@H]1CC[C@@H]2C(=O)C=O` was 41.2% (inactive); that for `CCCCCC(O)C(C)CO` (stereo not given) was 0.9% (inactive).
For `CC(=O)Oc1ccc(-c2ccccc2)cc1Br`, the growth inhibition was 94.2% (active).
As to `COC(=O)C(Cc1cccc(O)c1)NC(=O)C(CC(=O)OCc1ccccc1)NC(=O)OCc1ccccc1` (stereo not given) (Cbz-Asp(OBn)-[mTyr]-OMe; configuration not given here), the growth inhibition was 91% (active).
As for `CCC(CO)Nc1nc2cc(Br)ccc2c2ccc(Br)cc12` (stereo not given), the figure is 91.9% (active); as for `Cc1cc(Br)ccc1NC(=O)/C=C/C(=O)O`, 20.2% (inactive).
As for `CCO/C=C1N=C(/C=C/c2ccccc2Cl)OC/1=O`, the figure is 36.9% (inactive); as for `O=S(=O)(Nc1ccccc1C(F)(F)F)c1ccc(F)cc1`, 35.4% (inactive); as for `N#CSCC(=O)c1ccc2ccccc2c1`, 90.5% (active).
`O=[N+]([O-])/C(Cl)=C(\Nc1ccccc1)C(Cl)=C(Cl)Cl`: the growth inhibition is 90.4% (active).
On to `C/C(=N/NC(=O)c1ccccc1S(N)(=O)=O)C(CN1CCCCC1)C(C1=C(O)C2C=CC=CC2OC1=O)c1ccccc1` (stereo not given), for which the growth inhibition is 88.8% (active).
The value for `N#Cc1c([N+](=O)[O-])cc(C(F)(F)F)cc1[N+](=O)[O-]` was 99% (active); that for `CCCCCCCCCCCCO` was 2.85% (inactive).
Take `S=C(N/N=C/c1ccccn1)N1CC2CCC(CC2)C1`: the growth inhibition is 92.7% (active).
As for `ClC1(c2ccccc2)c2ccccc2-c2ccccc21`, the figure is 95.8% (active); as for `Cc1ccc(SCC#CC#CCS(=O)c2ccc(C)cc2)cc1` (stereo not given), 97% (active).
The value for `CCCCCCCOc1ccc(C=O)cc1OC` was 50% (inactive).
